PubChem BioAssay (Tox21)
Values without a mark were called inactive. Results filed as inconclusive are left out. Entries that show only a call come without a potency. Calls of active or inactive are those of the source. Unless noted, the call rests on the fitted dose curve; in most records, active means well fitted curve in the direction sought with a large enough effect in the repeat runs; inconclusive means weak or mixed curves; inactive means no such curve, though single readings can be large; an effect the other way counts as inactive or inconclusive.

Legend:
[1] = qHTS assay for small molecules that induce genotoxicity in human embryonic kidney cells expressing luciferase-tagged ATAD5 (AID 651632); further: nearly all actives have a fitted effect of over 15% in size; further: potency means the concentration at half of the fitted maximal effect
Procedure, shortened: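 Test compounds were delivered by pin tool onto HEK293T reporter cells (2,000/well) expressing ATAD5 fused to luciferase. After 16 hr at 37C, 5% CO2, Amplite was added for 30 min at room temperature and luminescence was measured.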

[2] = qHTS assay for small molecules that induce genotoxicity in human embryonic kidney cells expressing luciferase-tagged ATAD5 - cell viability (AID 651634; calls by dose curve; further: nearly all actives have a fitted effect of over 25% in size)
Procedure, shortened: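 Quantitative high-throughput format. HEK293T cells expressing ATAD5 fused to luciferase were plated at 2,000 cells/well and treated 15.5 hr with compound versus DMSO. Viability was determined by fluorescent live-cell protease substrate, 30 min at 37C.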

[3] = qHTS assay for small molecule disruptors of the mitochondrial membrane potential - cell viability (AID 720634; calls by dose curve;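 further: human HepG2 liver cancer cells; nearly all actives have a fitted effect of over 20% in size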)
Procedure, shortened: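 Same-well counter-screen: following the MMP dye addition, CellTiter-Glo was added to 1 hr compound-treated HepG2 cells and luminescence read after 30 min at room temperature.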

[4] = qHTS assay for small molecule disruptors of the mitochondrial membrane potential (AID 720635); further: potency means the concentration at half of the fitted maximal effect
Procedure, shortened: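 Mitochondrial membrane potential tracked with Mito-MPS dye, red aggregates (ex 540/em 590 nm) against green monomers (ex 490/em 535 nm). Compound treatment 1 hr at 37C, dye 30 min in HepG2.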

[5] = qHTS assay to test for compound auto fluorescence at 590 nm (red) in HepG2 cells (AID 720674)
Procedure, shortened: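 Red autofluorescence (Ex/Em 540/590 nm, Rose Bengal sodium equivalents) was measured in HepG2 cells, 2,000 per well in MEM plus 10% FBS, plated overnight at 37 C. Readings were taken 1 hr after adding 23 nL compound or DMSO, at 37 C and 5% CO2.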

[6] = qHTS assay to test for compound auto fluorescence at 535 nm (green) in HepG2 cells (AID 720675)
[7] = qHTS assay to test for compound auto fluorescence at 460 nm (blue) in HEK293 cells (AID 720678)
Procedure, shortened: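 HEK293, 2,000 cells/well, 10% dialyzed FBS; attach 4-5 hr 37C; pin compound or DMSO; o/n 37C/5% CO2; fluorescence 405/460 nm; triamterene-equivalent units.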

[8] = qHTS assay to test for compound auto fluorescence at 590 nm (red) in HEK293 cells (AID 720679)
Procedure, shortened: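 Intensity at 540nm excitation and 590nm emission is reported as Rose Bengal sodium-equivalent autofluorescence. Measurements followed overnight exposure (37C, 5% CO2) of HEK293 cells, 2,000 per well, to 23 nL compound.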

[9] = qHTS assay to test for compound auto fluorescence at 460 nm (blue) in HEK293 cell free culture (AID 720681)
Procedure, shortened: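 Blue fluorescence (Ex 405/Em 460 nm, triamterene-equivalent) was read immediately after pin transfer of compound or DMSO into medium (DMEM, 10% FBS) without cells.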

[10] = qHTS assay to test for compound auto fluorescence at 535 nm (green) in HEK293 cell free culture (AID 720682)
Procedure, shortened: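 No cells present: wells hold DMEM supplemented with 10% FBS, into which compound or vehicle is pinned. Green emission is then recorded (485 nm excitation, 535 nm emission) and scaled to fluorescein.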

[11] = qHTS assay to test for compound auto fluorescence at 590 nm (red) in HEK293 cell free culture (AID 720683)
Procedure, shortened: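 Red-channel autofluorescence of compounds in culture medium (DMEM, 10% FBS), no cells, measured at 540/590 nm. Rose Bengal sodium is the reference fluorophore for equivalence.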

[12] = qHTS assay to test for compound auto fluorescence at 590 nm (red) in HepG2 cell free culture (AID 720684)
Procedure, shortened: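 Cell-free; medium MEM + 10% FBS; compound or DMSO added by pintool; read Ex 540/Em 590 nm; Rose Bengal sodium as red reference fluorophore.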

[13] = qHTS assay to test for compound auto fluorescence at 460 nm (blue) in HepG2 cell free culture (AID 720685)
Procedure, shortened: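 Cell-free plates of MEM plus 10% FBS received 23 nL compound or DMSO vehicle; blue-channel (405/460 nm) intensity scored against triamterene as reference fluorophore.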

[14] = qHTS assay to test for compound auto fluorescence at 535 nm (green) in HepG2 cell free culture (AID 720686)
[15] = qHTS assay to test for compound auto fluorescence at 460 nm (blue) in HepG2 cells (AID 720687)
Procedure, shortened: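 Blue-channel autofluorescence (Ex/Em 405/460 nm, triamterene-equivalent) was measured after 1 hr compound exposure at 37 C, 5% CO2. Cells were HepG2, plated overnight at 37 C in MEM plus 10% FBS.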

[16] = biological target: Glucocorticoid receptor (Homo sapiens) (UniProt P04150); test: qHTS assay to identify small molecule agonists of the glucocorticoid receptor (GR) signaling pathway (AID 720691; active means well fitted activation curve with a large enough effect in the signal ratio in the repeat runs, not every such curve was filed as active; the % refers to the signal ratio); conditions: GR-bla HeLa, beta-lactamase reporter ratio, 18 h; activation: at 62.4 µM (top of the series) unless noted
Sequence of Glucocorticoid receptor (Homo sapiens) (P04150 whole entry, looked up): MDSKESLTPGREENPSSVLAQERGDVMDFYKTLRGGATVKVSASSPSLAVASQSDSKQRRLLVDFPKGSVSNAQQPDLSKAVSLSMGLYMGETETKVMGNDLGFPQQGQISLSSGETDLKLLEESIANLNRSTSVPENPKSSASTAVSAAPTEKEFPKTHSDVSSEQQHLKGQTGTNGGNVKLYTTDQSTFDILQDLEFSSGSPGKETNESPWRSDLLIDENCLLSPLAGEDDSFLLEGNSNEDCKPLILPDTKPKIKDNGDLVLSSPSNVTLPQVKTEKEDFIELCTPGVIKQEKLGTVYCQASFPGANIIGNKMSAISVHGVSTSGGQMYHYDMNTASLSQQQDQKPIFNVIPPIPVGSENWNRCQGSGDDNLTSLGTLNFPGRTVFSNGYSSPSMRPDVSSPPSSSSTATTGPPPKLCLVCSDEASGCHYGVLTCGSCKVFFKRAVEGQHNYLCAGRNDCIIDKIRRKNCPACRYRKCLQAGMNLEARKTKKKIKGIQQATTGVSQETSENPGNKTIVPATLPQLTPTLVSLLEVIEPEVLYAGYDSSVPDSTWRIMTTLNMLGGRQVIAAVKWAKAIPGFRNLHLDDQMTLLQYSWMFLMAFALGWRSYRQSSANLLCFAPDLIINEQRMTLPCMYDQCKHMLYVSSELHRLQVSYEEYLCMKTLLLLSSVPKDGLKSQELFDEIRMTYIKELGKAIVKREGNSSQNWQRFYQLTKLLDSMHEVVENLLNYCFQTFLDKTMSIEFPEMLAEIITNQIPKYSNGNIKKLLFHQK
Procedure, shortened: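 A HeLa cervical cancer line expressing GR and a glucocorticoid response element-driven beta-lactamase gene is treated with compounds for 18 h; LiveBLAzer B/G FRET substrate is then applied and fluorescence read.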

[17] = biological target: Glucocorticoid receptor (Homo sapiens) (UniProt P04150); test: qHTS assay to identify small molecule antagonists of the glucocorticoid receptor (GR) signaling pathway (AID 720692; active means well fitted inhibition curve with a large enough effect in the signal ratio in the repeat runs, not every such curve was filed as active; the % refers to the signal ratio)
Procedure, shortened: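 GRE-bla HeLa line, dex-stimulated (5 nM final). Compound exposure 18 h, 37 C. Beta-lactamase FRET read after 2 h RT substrate.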

[18] = qHTS assay for small molecule agonists of the p53 signaling pathway - cell viability (AID 651633; calls by dose curve;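 further: p53RE-bla HCT reporter cells with a stable beta-lactamase p53 reporter; nearly all actives have a fitted effect of over 30% in size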)
Procedure, shortened: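 Viability counter-read: CellTiter-Glo luminescence (30 min, room temperature) in the same p53RE-bla plates. These plates had been exposed to compounds for 16 h at 37 C.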

[19] = qHTS assay to test for compound auto fluorescence at 535 nm (green) in HEK293 cells (AID 720680)

SMILES	Potency [1]	Potency [2]	Potency [3]	Potency [4]	Potency [5]	Potency [6]	outcome [7]	Potency [8]	outcome [9]	outcome [10]	Potency [11]	Potency [12]	outcome [13]	Potency [14]	outcome [15]	Potency [16]	Potency [17]	Potency [18]	outcome [19]
Cc1[nH]c(C)c(Cl)c(=O)c1Cl	inactive	inactive	inactive	inactive	inactive	inactive	inactive	inactive	inactive	inactive	inactive	inactive	inactive	inactive	inactive	inactive	inactive		
CCc1cc(C2=C(C(=O)O)N(c3ccccc3C(F)(F)F)S(=O)(=O)c3ccccc32)cc2c1OCO2	inactive			48 µM (active)	inactive	inactive		inactive	inactive	inactive	inactive	inactive	inactive	inactive	inactive	inactive		inactive	inactive
O=C(O)C1(C(=O)Nc2ccc(Cl)cc2Cl)CC1	1.93 µM (active)	inactive		8.63 µM (active)	inactive	inactive	inactive	inactive	inactive	inactive	inactive	inactive	inactive					inactive	inactive
CCCCCCc1ccc(-c2ccc(C#N)cc2)cc1	inactive		inactive	26.8 µM (active)	inactive	inactive	inactive	inactive	inactive			inactive	inactive	inactive	inactive			inactive	inactive
